Experimental data as given in the supplement of paper PMC11417369.
Whole data set: some 25,000 sequences, median “ln(normalized median fluorescence intensity)” near 6.7, cut for the highest 2% near 10. The sample as a whole holds a higher share of the highest values than the screen did.

System: PfHDP1 homeodomain (GST-tagged)
Assay: gcPBM binding intensity (ln(normalized median fluorescence intensity)); higher = stronger DNA binding
Summary of the method: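 GST-tagged P. falciparum DNA-binding domains, expressed in E. coli (about 25 μg on average), were applied for 1 h to an Agilent 4 × 180k array of primer-extended double-stranded 36-bp intergenic genomic probes plus negative controls. The binding buffer was 1× PBS with 1% milk, 0.2 mg/ml BSA, 0.5% salmon testes DNA and 0.03% Triton X-100. Bound protein was detected with Alexa488 anti-GST antibody and scanned at 488 nm. Binding intensity is the highest Masliner-normalised natural-log median intensity across replicate spots of either probe orientation.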

Row | Sequence | gcPBM binding intensity (ln)
1 | AAAAAATATATTTGCACACTCAAAAAAAAAAAAAAA [CACACA_site859] | 10.3
2 | ATAATATAAATATACACACACACATATATATATATA [CACACA_site2905] | 9.28
3 | ATTTTATTTTTGTGCACACTGATAAATTGAAAAGAG [CACACA_site2948] | 11.1
4 | ATATAATATTAGTGCACACACAAAAATGTACTAAAC [CACACA_site632] | 10.4
5 | AATATAAAATAATGCACACATAAACAAAAAATCAAA [CACACA_site1371] | 10.4
6 | ATTTATATAAAGAATGTACACACAGAAATGCACCCA [CACACA_site8715] | 10.7
7 | CAATGCTTTATCAATACATGCATATATATAGAAATA [TGCATGCA_site857] | 6.46
8 | AAAATATAATATAATGCACACATAAACAAAAAAAAA [CACACA_site8161] | 10.1
9 | TTATGTTATATAAAAAGTACAAATTTTTTTTAATTA [XGTACX_site3435] | 5.94
10 | AAACAATAAAAGATTACACACATATATAGCATATAT [CACACA_site1698] | 6.82
11 | TTGCAAATATATGGTTGTACTCAAAAAAAAAAAAAA [XGTACX_site6975] | 6.47
12 | AAAAAAAAATACAAAATAGCAATAAATACACAAACG [GTGCAC_negctrl_site707] | 7.12
13 | TTTATTTTAACTTGTTCACACATTTGAATAAATAAA [CACACA_site5064] | 6.3
14 | AAAAAAAAAAAAAGCACACACACATATGCGTATATA [CACACA_site953] | 6.43
15 | CCTAGAAAAAAGAACTGTACATATATATATAAATAT [XGTACX_site1680] | 6.65
16 | AATAGCTAGCTGTGCACACAAACATATTTTCCAAAT [CACACA_site880] | 10.3
17 | TAGTTGCACATGTATACACACAAAAAATATTTTATG [CACACA_site475] | 10.4
18 | TGTATGTATTTTCAATGTACATAAAAAAAAAAAAAA [XGTACX_site4397] | 6.71
19 | AAATACTGTACAAAGGTGCATAAAAAGTGGGGCATA | 9.07
20 | AATGTCCTTATTTGCACACACACATATAAGAAATTT [CACACA_site3186] | 10.6
21 | TCATACATTTTCCTTGCACACATTTATAATTAATGT [CACACA_site614] | 8.95
22 | AAAAAAAAAAAAAACACACACAAATTTAATATATAT [CACACA_site1695] | 6.64
23 | TATGGTTTTAAAAAATGTACGCAAGTGCGTTAATTT [XGTACX_site3945] | 7.62

Row | Sequence | gcPBM binding intensity (ln)
24 | TATTCATATTTAAAGGTGCAATATTTATTTTGTACA | 9.16
25 | TTATAAAAGAAAAAAAAAAAAAAAAAAAAAAAAAAA [CACACA_negctrl_site1006] | 6.11
26 | CCTTATACGATATTATGTACGCATATGTGCATTTTT [XGTACX_site1570] | 10.9
27 | CAATAAATCGAAATCGTGCACGGACACATGCAGTAG | 10.9
28 | TATACACATATATAAAGTACATATATGTGTAAAAAA [XGTACX_site8582] | 6.8
29 | ATAAAAAAATTAAATACATGCACATATACACATACA [TGCATGCA_site129] | 8.6
30 | TATATCTCATAGTATACACACACACCCACCCACATA [CACACA_site8513] | 7.7
31 | TATTTAAAAATATATACACACATTTTATATTATTAT [CACACA_site781] | 6.32
32 | TCAATTAGACGAAAATGTACATATGTATATATTTTT [XGTACX_site5027] | 6.25
33 | AATCTAATATAATGCACACATAAAAAAAAATCAAAC [CACACA_site3633] | 10.7
34 | ATCATTTTTAAAGGAACACACAAAAAAAATTAAAAT [CACACA_site4878] | 6.76
35 | ATATTTAAACGATGGTGTACATATATTACAAGTTGT [XGTACX_site1743] | 7.03
36 | ATCTGTACAGTTTTTGCACACATATAAATAAAAAAA [CACACA_site9198] | 10.7
37 | GACAAATAATAAAAGGTGCATTATACTTAACAAAAA [GTGCAC_site9624] | 9.69
38 | ATCAAAATTGTCATTACACACCTTTATTTTTAGAAT [CACACA_site1813] | 6.6
39 | TATTATATATCAAAATGTACATTAATTTGAGTAATT [XGTACX_site5434] | 6.37
40 | AAGTATGTATCACAAAGTACTTAAGCATATATTTAA [XGTACX_site4121] | 6.57
41 | ATCATATTTTTATGTGTGCACTTTTTTTTTTTTTTT [GTGCAC_site9555] | 8.73
42 | AAAATATATTCAACTTGTACATATATATATATATAT [XGTACX_site7629] | 9.4
43 | GTATATATATATATATGCAAATGTATAAATCTACAT [CACACA_negctrl_site546] | 7.32
44 | TCCAATTCTTTATTTTGTACACATTATGTGCATATG [XGTACX_site6290] | 10.9
45 | AAATAATAAAAAAAATGTACACGTAAATATTATATT [XGTACX_site8125] | 6.99
